± gives the standard deviation of the averaged measurements.
The compounds below were run on HEK293FT dCK*-only (assay: relative growth in counter assay (no AraC = 100%, AraC + DMSO = 0%); higher = more growth rescue independent of IKZF1). Conditions: compound concentration: 5 uM; AraC concentration: 0.3 uM; overnight pretreatment + 4 days AraC.
Method in brief: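 For this counter assay, relative growth was normalised on each plate to two kinds of reference wells. HEK293FT cells expressing only an engineered kinase construct (300/well, 384-well) were treated with 5 μM compound 2 h after seeding, then after overnight at 37 °C with a nucleoside suicide substrate at 0.3 μM plus medium for 4 days. On day 5, Hoechst 33342-stained nuclei were counted by imaging, taking wells without suicide substrate as 100% and substrate plus vehicle as 0%.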

Row | SMILES | relative growth in counter assay
1 | c1ccc2c(c1)Nc1ccccc1S2 | -0.21%
2 | CCOc1ccccc1-n1c(C(C)N2CCN(C(=O)COc3ccc(Cl)cc3)CC2)nc2ccccc2c1=O (configuration not stated) [Erastin] | -4.63%
3 | CCC(C)[C@H]1O[C@]2(C=C[C@@H]1C)C[C@@H]1C[C@@H](C/C=C(\C)[C@@H](OC3C[C@H](OC)C(O[C@H]4C[C@H](OC)[C@@H](O)[C@H](C)O4)[C@H](C)O3)[C@@H](C)/C=C/C=C3\CO[C@@H]4[C@H](O)C(C)=C[C@@H](C(=O)O1)[C@]34O)O2 (some centres not stated) [ABAMECTIN (avermectin B1a shown)] | -8.1%
4 | CCCCC1(C2CCCC2)Cc2cc(OCCCC(=O)O)c(Cl)c(Cl)c2C1=O (configuration not stated) | 2.86%

The compounds below were run on HEK293FT dCK*-IKZF1 (assay: relative growth recovery (pomalidomide 10 uM = 100%, DMSO = 0%); higher = more growth rescue (IKZF1 fusion degradation)). Conditions: compound concentration: 5 uM; AraC concentration: 0.3 uM; overnight pretreatment + 4 days AraC.
Method in brief: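 HEK293FT cells stably expressing an engineered deoxycytidine kinase–IKZF1 fusion were seeded at 300 per well in 384-well plates and given 5 μM compound 2 h later. After overnight incubation at 37 °C, a nucleoside suicide substrate at 0.3 μM was added with medium for 4 days, and on day 5 Hoechst 33342-stained nuclei were counted by whole-well imaging. Growth recovery was normalised per plate between a reference degrader and vehicle, set to 100% and 0% respectively, and the values are means of duplicates run on different days.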

Row | SMILES | relative growth recovery
5 | ClC(C=C3)=C(Cl)C=[C@@]3[C@H]2C1=CC=CC=C1[C@H](NC)C2 [indatraline] | -3.33%
6 | Oc1cc(Cl)ccc1Oc1ccc(Cl)cc1Cl | -0.94%
7 | C[C@@]12C(=O)OC(=O)[C@]1(C)[C@H]1CC[C@@H]2O1 [cantharidin] | -4.16%
8 | c1ccc(CCCN2CCN(CCOC(c3ccccc3)c3ccccc3)CC2)cc1 | 3.4%
9 | Fc1ccc(C(OCCN2CCN(C/C=C/c3ccccc3)CC2)c2ccc(F)cc2)cc1 | 8.18%
10 | CN(C)C(=S)SSC(=S)N(C)C | -12.7%
11 | COc1cc([C@@H]2c3cc4c(cc3[C@H](O)[C@H]3COC(=O)C23)OCO4)cc(OC)c1OC (some centres not stated) [Podofilox] | -12.1%
12 | CO[C@H]1C[C@H](O[C@H]2CC[C@@]3(C)[C@H](CC[C@@H]4[C@@H]3CC[C@]3(C)[C@@H](C5=CC(=O)OC5)[C@@H](OC(C)=O)C[C@]43O)C2)O[C@@H](C)[C@@H]1O [Oleandrin] | -12.7%
13 | COc1cc2c(c(OC)c1OC)-c1ccc(OC)c(=O)cc1[C@@H](NC(C)=O)CC2 | -11.6%
14 | COc1cc([C@@H]2c3cc4c(cc3[C@H](O)[C@H]3COC(=O)[C@H]23)OCO4)cc(OC)c1OC | -11.7%
15 | C=C(C)CN1CC[C@]23c4c5ccc(O)c4O[C@H]2c2[nH]c4ccccc4c2C[C@@]3(O)C1C5 | -3.3%
16 | C[C@]12CCC3C(CC[C@]4(O)C[C@@H](O)CC[C@]34C=O)[C@@]1(O)CCC2C1=CC(=O)OC1 (some centres not stated) [Strophantidin] | -11.4%
17 | COc1cc2c(c(OC)c1OC)-c1ccc(OC)c(=O)cc1[C@@H](NC(C)=O)CC2 [Colchicine] | -12.2 ± 0.36%
18 | O=c1[nH]c2ccccc2n1CCCN1CCC(n2c(=O)[nH]c3cc(Cl)ccc32)CC1 | 2.7%
19 | O=C(N/N=C/c1ccc([N+](=O)[O-])o1)c1cc([N+](=O)[O-])cc([N+](=O)[O-])c1O | -2.9%
20 | C[C@@]1(CO)[C@H](O)CC[C@@]2(C)[C@H]1CC[C@H]1C[C@@H]3C[C@@]12CC[C@]3(O)CO [Aphidicolin] | -12.3%
21 | CC[C@H]1C2CC3[C@@H]4N(C)c5ccccc5[C@]45C[C@@H](C2C5O)N3[C@@H]1O (some centres not stated) | 1.42%
22 | COC[C@H]1OC(=O)c2coc3c2[C@@]1(C)C1=C(C3=O)[C@@H]2CCC(=O)[C@@]2(C)C[C@H]1OC(C)=O [Wortmannin] | 1.92%
23 | CC(=O)OC[C@]12CCC(C)=C[C@H]1O[C@@H]1[C@H](O)[C@@H](OC(C)=O)[C@@]2(C)[C@@]12CO2 [Diacetoxyscirpenol] | -12.7%
24 | CC[C@@]1(C2O[C@@H](C3O[C@@](O)(CO)[C@H](C)C[C@@H]3C)C[C@@H]2C)CC[C@H]([C@]2(C)CC[C@]3(C[C@H](O)[C@@H](C)[C@@H]([C@@H](C)[C@@H](OC)[C@H](C)C(=O)O)O3)O2)O1 (some centres not stated) | -0.68%
25 | O=C(Nc1ccc(Br)cc1)c1cc(Br)cc(Br)c1O [tribomsalan] | -2.67%
26 | O=c1[nH]c2ccccc2n1C1CCN(CCCC(c2ccc(F)cc2)c2ccc(F)cc2)CC1 [Pimozide] | -1.04%
27 | c1ccc2c(c1)Sc1ccccc1N2CC1CN2CCC1CC2 (configuration not stated) [levomequitazine] | 0.35%
28 | NCC1(CC(=O)O)CCCCC1 | -0.56%
29 | C[C@]12CC[C@H](O)C[C@H]1CC[C@@H]1[C@@H]2C[C@@H](O)[C@]2(C)[C@@H](C3=CC(=O)OC3)CC[C@]12O [Digoxigenin] | -10.9%
30 | N=C(Nc1ccccc1)Nc1ccccc1 [diphenylguanidine] | -1.17%
31 | O=c1[nH]c2ccccc2n1C1CCN(CCCC(c2ccc(F)cc2)c2ccc(F)cc2)CC1 | 5.47%
32 | CO[C@@]12C(=COC(N)=O)c3c(O)c(N)c(C)c(O)c3N1C[C@@H]1N[C@@H]12 [Mitomycin C] | -6.43%

— the supplement of paper PMC12340641
